# Test results published in the supplement of paper PMC9433436.
# ± gives the standard deviation of the averaged measurements. Whole data set: some 4,100 sequences, median “relative kcat/Km (krel) vs genomic leader AAAGAU” near 1.7, cut for the highest 2% near 6.5. Only a selection was taken, and the highest values are over-represented in it overall.
# Target: T1, E. coli RNase P holoenzyme (M1 P RNA + rnpA protein) (UniProt P0A7Y8)
# T1 sequence: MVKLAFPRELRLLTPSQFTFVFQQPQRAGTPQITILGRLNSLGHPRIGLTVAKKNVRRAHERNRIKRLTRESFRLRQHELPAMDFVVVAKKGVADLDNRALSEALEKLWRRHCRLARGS
# Assay: relative kcat/Km (krel) vs genomic leader AAAGAU (relative (reference leader = 1)); higher = faster RNase P cleavage
# Method: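 HTS-Kin: a pool of ptRNA-Met (21C construct) with all 4096 combinations of 5' leader nucleotides N(-6) to N(-1) was processed in vitro by E. coli RNase P (P RNA + rnpA/C5 protein) under multiple-turnover conditions at 37 C, pH 8, 17.5 mM MgCl2. Residual substrate was Illumina-sequenced at several fractions reacted, and relative kcat/Km (krel) was computed by internal competition kinetics, calibrated to the genomic leader (AAAGAU = 1). The listed hexamer is the varied N(-6)..N(-1) leader (DNA letters), and it sits between a fixed 5' stem-loop flank (GCAUGCACGAAAGUGCGUGCUAUGAA) and the mature tRNA-Met starting GGCUACGUAGCUCAGUUGG. Two technical replicates are averaged.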
# [1] = fraction of substrate reacted: ~9-10% (9.79% repeat 1, 9.1% repeat 2)
# [2] = fraction of substrate reacted: ~13-16% (15.68% repeat 1, 13.17% repeat 2)
# [3] = fraction of substrate reacted: ~26-29% (28.66% repeat 1, 26.4% repeat 2)
Sequence,relative kcat/Km [1],relative kcat/Km [2],relative kcat/Km [3]
TCCGCT,2.17 ± 0.033,2.55 ± 2,3.65 ± 1.5
GCCGTA,2.27 ± 0.21,2.93 ± 0.69,3.66 ± 1.4
CTCTAG,3.37 ± 2.2,3.41 ± 0.89,5.82 ± 2
ACCTAG,2.77 ± 2.8,2.93 ± 0.56,4.27 ± 0.99
CTATAT,4.48 ± 1.6,5.55 ± 0.85,7.37 ± 2.9
CCGCGC,2.23 ± 0.85,1.53 ± 0.98,1.76 ± 0.15
CGCGAA,2.89 ± 0.49,3.39 ± 1.2,4.94 ± 1.5
CACTAA,4.69 ± 2,6.03 ± 0.39,7.49 ± 2.5
GTCTAT,5.93 ± 2.3,6.62 ± 1.5,9.91 ± 4.4
ACCGTA,2.19 ± 0.39,2.54 ± 0.21,4.07 ± 1.4
ATCTTT,3.55 ± 1.4,4.27 ± 0.42,6.67 ± 2.8
CGTCGC,2.49 ± 0.74,3.77 ± 0.95,4.81 ± 1.1
TTATCT,2.77 ± 0.45,3.58 ± 0.95,5.02 ± 2.2
GTCGAT,1.85 ± 0.87,2.87 ± 0.49,3.7 ± 1.3
GTTATG,–,1.56 ± 0.24,3.32 ± 0.7
GACAGG,–,–,1.2 ± 0.042
GCACGT,–,–,0.727 ± 0.1
TCCCGT,–,–,1.86 ± 0.041
CCATAA,3.55 ± 1.6,2.67 ± 0.37,3.58 ± 0.78
AGAGAT,0.682 ± 0.45,1.15 ± 0.6,1.75 ± 0.4
GGATGC,1.44 ± 0.27,1.71 ± 0.79,2.74 ± 1
TCCTGA,3.23 ± 0.83,4.19 ± 0.42,6.6 ± 2.5
ATGCAG,–,0.709 ± 0.22,0.668 ± 0.4
TTTTGT,–,–,2.01 ± 1.6
TATAAT,3.05 ± 0.91,3.72 ± 0.38,5.41 ± 2.8
ATCAGA,3.76 ± 2,4.59 ± 0.2,7.03 ± 1.9

Sequence,relative kcat/Km [1],relative kcat/Km [2],relative kcat/Km [3]
TGGGGT,–,–,1.83 ± 0.45
ACGGGT,–,–,1.35 ± 0.62
ATCTGT,–,1.3 ± 1.2,1.76 ± 1.5
ATTTGC,3.17 ± 0.9,3.69 ± 0.87,5.35 ± 1.6
ATTCCA,2.17 ± 0.89,2.11 ± 0.63,1.93 ± 0.82
ACTCAC,2.6 ± 1.1,2.87 ± 0.13,4.43 ± 1.7
ATCACT,3 ± 0.43,3.58 ± 1.1,4.98 ± 2
GCCAGA,2.6 ± 2,2.26 ± 0.32,5.56 ± 1.6
CTACGT,0.396 ± 0.012,0.978 ± 0.12,1.13 ± 1.1
TGCTCT,0.944 ± 0.33,1.02 ± 0.37,1.5 ± 0.59
AATCAT,3.17 ± 2,2.88 ± 0.24,4.38 ± 1.7
GCGGAG,–,–,0.583 ± 0.36
CAGAGT,–,–,0.537 ± 0.3
TTCGCT,2.88 ± 1.4,3.06 ± 0.21,4.56 ± 1.4
TCCTGG,0.344 ± 0.27,0.715 ± 0.34,1.15 ± 1.1
TTTCTC,2.12 ± 0.99,2.29 ± 0.41,2.91 ± 0.93
TTCGAC,5.66 ± 1.9,7.11 ± 1.7,10.2 ± 4.3
ACCTCA,3.35 ± 1.8,3.24 ± 0.27,4 ± 1.2
TGTTAA,4.01 ± 0.87,5.39 ± 1.7,7.94 ± 3.5
TCCATG,–,1.42 ± 0.26,3.46 ± 0.3
TTCCCC,3.49 ± 1.7,4.17 ± 0.71,5.59 ± 1.9
TGATTC,1.39 ± 0.61,2.97 ± 1.2,3.89 ± 1.8
CTCGAT,1.97 ± 0.027,2.48 ± 1.3,4.24 ± 2.1
TAATCG,–,0.624 ± 0.13,1.73 ± 0.43
AGCGAC,3.26 ± 1.9,3 ± 1.1,4.06 ± 1.3
ACGTTC,2.18 ± 0.36,2.45 ± 0.76,3.59 ± 1.4

Sequence,relative kcat/Km [1],relative kcat/Km [2],relative kcat/Km [3]
GCTCGG,0.809 ± 0.37,0.268 ± 0.21,0.748 ± 0.15
CCCCGC,2.14 ± 1.4,2.8 ± 0.83,4.54 ± 1.6
ACTCGT,–,–,2.02 ± 1.7
TTGTAC,3.78 ± 0.42,4.71 ± 1.3,7.05 ± 2.9
TTCTCG,2.16 ± 1.3,2.86 ± 0.45,4.91 ± 1.5
GGCTTC,0.513 ± 0.13,1.31 ± 0.14,1.7 ± 0.44
GACTCG,1.8 ± 1.4,1.87 ± 0.13,3.21 ± 0.58
CAACAG,–,–,1 ± 0.52
GTCGCG,2.3 ± 2.2,1.77 ± 0.36,3.47 ± 0.87
GACGAA,3.75 ± 1.5,6.07 ± 1.1,8.11 ± 2.6
CTCTCT,4.48 ± 1,4.84 ± 1.6,7.22 ± 3
AACAGA,3.71 ± 2.3,4.083 ± 0.036,5.65 ± 2.1
TCCAAA,3.88 ± 1.2,5.16 ± 0.76,7.85 ± 2.9
TCTTCA,2.36 ± 1.3,1.88 ± 0.27,2.49 ± 0.68
ATAACT,1.28 ± 0.37,1.21 ± 0.2,1.79 ± 0.75
GGGTTC,0.445 ± 0.035,0.916 ± 0.37,0.82 ± 0.16
TTACAC,4.14 ± 1.9,4.92 ± 0.61,6.4 ± 2.5
AGACGT,–,–,1.98 ± 1.9
CTCGAC,5.18 ± 1.3,6.72 ± 2.8,9.16 ± 4.6
TCATCG,1.66 ± 1.1,0.943 ± 0.074,1.96 ± 0.15
TGCTTT,2.25 ± 0.41,2.232 ± 0.0079,3.45 ± 1.3
GGCGGT,–,–,1.38 ± 0.92
CTACAC,2.87 ± 1.7,3 ± 0.59,4.74 ± 1.4
CCGATG,–,–,1.14 ± 0.71
AAGATT,1.89 ± 0.21,1.82 ± 0.21,2.06 ± 0.8
TCCATA,4.06 ± 1.5,4.66 ± 0.32,6.71 ± 2.6

Sequence,relative kcat/Km [1],relative kcat/Km [2],relative kcat/Km [3]
GCAAAT,2.24 ± 0.9,2.01 ± 0.39,1.93 ± 0.58
AGTTTA,2.86 ± 0.36,3.18 ± 0.34,4.93 ± 2.3
ATATAA,2.75 ± 1.4,3.31 ± 0.47,4.9 ± 1.7
AAATAT,1.72 ± 0.35,3.11 ± 0.79,4.74 ± 2.4
ATGTTG,–,–,0.642 ± 0.16
CGAAGA,1.79 ± 0.84,2.39 ± 1,3.52 ± 0.96
TCCTAT,4.03 ± 0.47,6.02 ± 0.85,9.38 ± 4.8
GTCCAT,4.26 ± 0.8,6.41 ± 1.5,9.1 ± 4.4
CTCTTA,2.98 ± 0.098,4.69 ± 1.5,6.21 ± 2.8
GGGCAT,1.03 ± 0.31,1.51 ± 0.12,2.18 ± 0.97
TAGTAA,3.7 ± 0.66,4.78 ± 0.65,6.72 ± 3
AGCTCA,2.57 ± 1.9,2.16 ± 0.53,3.13 ± 1.1
CGCGGG,0.135 ± 0.028,–,0.258 ± 0.092
GGATAC,1.9 ± 1.2,1.76 ± 0.55,3.05 ± 0.7
TTCTAA,5.69 ± 2.2,7.17 ± 1.2,10.6 ± 4.1
GTCCGG,–,–,1.17 ± 0.26
AACGCC,1.93 ± 0.48,3.24 ± 1.4,4.53 ± 1.3
TTCACC,3.91 ± 1.2,5.63 ± 0.6,8.13 ± 3
CTCATT,3.69 ± 1.4,5.23 ± 0.62,7.36 ± 3
TTATAG,2.25 ± 1.6,2.63 ± 0.53,4.22 ± 1.9
CGTTGT,0.465 ± 0.32,–,1.21 ± 0.9
GTCCTC,3.46 ± 0.61,4.33 ± 0.75,6.46 ± 3
TACCAA,3.31 ± 1.5,4.01 ± 0.25,6.07 ± 1.9
ACCAAT,2.48 ± 0.88,2.51 ± 0.89,3.51 ± 0.8
CTCATC,3.63 ± 1,4.57 ± 0.43,6.8 ± 2.4
ATCCAT,3.89 ± 0.97,4.72 ± 1.4,7.14 ± 3.2
